This note sets out measurements from PubChem BioAssay AID504848 (National Center for Advancing Translational Sciences (NCATS), 2011).

Screen size: about 2,300 compounds; about 1,400 (61%) were called active. Roughly 29% stayed inconclusive and do not appear here. Calls follow the shape of the dose curve; as a rule, active = well fitted inhibition curve with a large enough effect; inconclusive = small, poorly fitted or top-dose-only effect, or effect the other way; inactive = no such curve, though single readings can be large or run the other way. So high a share suggests a set chosen from earlier hits. Some of the results follow. Square brackets hold non-standard residues; d marks the D form. Peptide text beside a SMILES is read from it. * marks the point of attachment. ξ: configuration not given here. ξF = NC(Cc1ccccc1)C(=O)O; Cbz = O=C(OCc1ccccc1)*
Potency is read from the fitted curve at half-maximal effect.

The nature of the test: Confirmation screen for delayed death inhibitors of the malarial parasite plastid, 96 hour incubation. Also: nearly all actives have a fitted effect of over 60% in size. The conditions noted are these: P. falciparum luciferase growth in erythrocytes; series mostly up to 28.7 µM. In short, it runs like this:
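Erythrocytes infected with luciferase-expressing P. falciparum (2% hematocrit, 0.1% parasitemia final) in RPMI 1640 with 0.5% Albumax, exposed to compounds 96 h at 37 C, 5% CO2. Growth inhibition read as decreased luciferase luminescence.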
Turning to `Cc1cc(C)c(C(=O)/C=C/c2cccc3ccccc23)c(=O)[nH]1`, the Potency is 6.31 µM (active).

`O=C(c1ccc(Br)cc1)C(CN1CCOCC1)c1ccccc1` (stereo not drawn): the Potency was 3.98 µM (active). To `Cc1c(CN2CCC(CO)(CCOc3ccccc3)CC2)[nH]c2ccc(Cl)cc12` belongs 5.62 µM (active). As for `CCC(CC)N1CCN(Cc2nc3ccc([N+](=O)[O-])cc3c(=O)n2-c2ccccc2F)CC1`, the Potency result was “inactive”.

As for `CCOC(=O)C1=C(NC(=S)NC(=O)c2ccccc2)c2ccccc2CC1(C)CC` (stereo not drawn), the Potency is 11.2 µM (active).

Take `O=C(O)c1nn(CCSc2ccccc2F)c(=O)c2ccccc12`: the Potency entry was “inactive”.

`Brc1cccc(OCCCCN2CCCCC2)c1`: the Potency is 12.6 µM (active). As for `O=C1NC(=Nc2ccccc2)S/C1=C\c1ccccc1`, the Potency is 11.2 µM (active). The same measure for `CCCN1CCN(CCCNC(=O)c2cc3c(s2)-c2c(C)cccc2OC3)CC1`: 12.6 µM (active); for `COc1ccccc1C(=O)Nc1ccc2nc3n(c(=O)c2c1)CCCC3`: 3.55 µM (active). To `COc1cccc(/C=C2\SC(N3CCCC(C)C3)=NC2=O)c1OC` (stereo not drawn) belongs 11.2 µM (active); to `Nc1nonc1-n1nnc(C(=O)N/N=C/c2cccc(Cl)c2)c1-c1ccc2c(c1)OCO2`, 0.0708 µM (active). To `O=C(COc1ccccc1)NNc1c2ccccc2nc2ccccc12` belongs 5.01 µM (active); to `CCOC(=O)CNC(=O)C(Cc1ccccc1)NC(=O)OCc1ccccc1` (stereo not drawn) (Cbz-[ξF]-Gly-OEt), “inactive”; to `CCOC(=O)c1c(-c2cccc(C)c2)csc1NC(=O)c1c(-c2ccccc2)noc1C`, 8.91 µM (active).

Consider `CCN(CC(=O)Nc1c(F)cccc1F)C(=O)c1ccc(S(=O)(=O)NCc2ccco2)cc1`, for which the Potency entry was “inactive”. Turning to `N#C/C(=C\c1ccccn1)c1ccccn1`, the Potency is 11.2 µM (active). To `O=C(/C=C/c1ccccc1Cl)c1ccc(O)cc1` belongs 10 µM (active); to `Cc1cccc(C)c1Nc1c(-c2ccc(N3CCOCC3)cc2)nc2ncccn12`, 12.6 µM (active). To `CCOC(=O)c1c(-c2ccc(-c3ccccc3)cc2)csc1NC(=O)c1cccc(N2C(=O)CCC2=O)c1` belongs 2.24 µM (active). The same measure for `CCOC(=O)N1CCN(C(=O)c2ccc(Cl)c(S(=O)(=O)N3CCCC3)c2)CC1`: 12.6 µM (active); for `COc1ccccc1NS(=O)(=O)c1ccc(NN=C2CCCC2)c([N+](=O)[O-])c1`: 11.2 µM (active). For `CN(c1ccccc1)S(=O)(=O)c1nnc(NC(=O)COc2ccccc2F)s1`, the Potency is 12.6 µM (active).

With `O=C(NCCN1CCN(c2ccc([N+](=O)[O-])cc2)CC1)NCc1ccccc1`, the Potency is 12.6 µM (active).

With `CC(C)(C)C1C/C(=C/c2ccccn2)C(=O)/C(=C/c2ccccn2)C1` (stereo not drawn), the Potency was 0.158 µM (active).

For `Cc1c(-c2ccccc2)nc2ccccc2c1C(=O)Nc1ccncc1`, the Potency was 0.178 µM (active). In the case of `Oc1ccc(-c2n[nH]c(=S)n2-c2ccc3c(c2)OCCO3)c(O)c1`, the Potency is 0.355 µM (active). On to `Cc1[nH]c2ccccc2c1/C=N/NC(=O)CNC(=O)Cc1ccccc1`, for which the Potency entry is “inactive”.

For the compound `C#CCOCCOCCOCCNc1nc(N2CCN(C(=O)Cn3cc(CC(C)O)nn3)CC2)nc(N2CCN(C(=O)[C@H](C)n3cc(CCCN=C(N)N)nn3)CC2)n1` (stereo partly drawn), the Potency was 15.8 µM (active). For `Cc1nc(SC(C)C(=O)NCC2CCCO2)c2cc(-c3ccccc3)sc2n1` (stereo not drawn), the Potency is 11.2 µM (active). The same measure for `COc1cc(/C=C/C(=O)Nc2cccnc2)cc(OC)c1OC`: 11.2 µM (active); for `O=C(C#Cc1ccccc1)Nc1cccc(F)c1`: 1 µM (active). On to `O=C1C(Cl)=C(NC2CCCCC2)C(=O)N1c1ccc(Cl)cc1`, for which the Potency was 12.6 µM (active).

As for `COc1ccc(C(=O)/C=C/c2ccc(OC)c(O)c2)c(F)c1`, the Potency is 11.2 µM (active). To `Cc1ccccc1-n1nc2c(c1NC(=O)C1CCCC1)CS(=O)(=O)C2` belongs “inactive”. To `CCOC(=O)Nc1ccc2c(CNC(C)c3ccccc3OC)cc(=O)oc2c1` (stereo not drawn) belongs 12.6 µM (active); to `CCn1c(=O)cc(C(=O)OC)sc1=Nc1ccc(F)c(F)c1`, “inactive”.

Take `O=C(CSc1nnc2ccc(-c3cccnc3)nn12)Nc1cccc(F)c1`: the Potency is 8.91 µM (active). The same measure for `Nc1ccc2nc(-c3ccc(-c4nc5ccc(N)cc5[nH]4)cc3)[nH]c2c1`: 5.62 µM (active); for `Cc1cccc(C)c1NC(=O)C(=O)c1cn(C)c2ccccc12`: 15.8 µM (active); for `COC(=O)c1c(NC(=O)c2ccco2)sc2c1CC(C)(C)NC2(C)C`: 14.1 µM (active).

For `O=[N+]([O-])c1ccc(C(O)C[n+]2ccccc2)cc1` (stereo not drawn), the Potency is 10 µM (active). To `COc1cccc(-c2ccc3ncnc(NCc4cccs4)c3c2)c1` belongs 5.01 µM (active); to `COc1cccc([C@@H]2Oc3ccc(OC)cc3C(=O)[C@H]2O)c1`, 7.08 µM (active); to `CC(C)C[C@H](NC(=O)c1nc[nH]c1C(=O)N(C)Cc1ccccc1)C(=O)OC(C)(C)C`, 10 µM (active). To `O=C(N/N=C/c1ccccn1)c1cc([N+](=O)[O-])cc([N+](=O)[O-])c1` belongs 3.16 µM (active); to `O=C(OC[C@@H]1O[C@@](O)(COC(=O)c2cccnc2)[C@H](OC(=O)c2cccnc2)[C@H]1OC(=O)c1cccnc1)c1cccnc1`, 6.31 µM (active).

On to `COc1cc(OC)c2c(-c3cccc(-c4cccc(N)c4)c3)cc(=O)oc2c1`, for which the Potency was 10 µM (active). Regarding `CN1CCN(C(=O)c2cc(COc3c(F)cccc3F)on2)CC1c1ccccc1` (stereo not drawn), the Potency result is “inactive”. To `CC(=O)Nc1ccc(OCc2cccc3ccccc23)cc1` belongs 7.94 µM (active).

Consider `Cc1cccc(CCNC(=O)CNS(=O)(=O)c2ccc3nc(C)sc3c2)c1`, for which the Potency is 1.58 µM (active).

As for `CC[C@@H]1CC=C[C@H]2[C@H]1C(=O)N(Cc1ccccc1)[C@H]2c1ccoc1`, the Potency was 7.08 µM (active). To `O=C(CCN1C(=O)c2ccccc2C1=O)C1=NN[C@@H]2C(=O)N(c3ccc(F)cc3)C(=O)[C@H]12` belongs “inactive”.
